Source: PubChem
Methyltransferases – Primary Screen for Target Class Profiling of Small Molecule Inhibitors of Methyltransferases. 25,000 tested, 3.9% active. calls only at 40 µM. purified enzyme, MTase-Glo SAH luminescence; active compounds read low; call rule not given here
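Each enzyme was assayed with SAM and its substrate. SAH formation detected by MTase-Glo luminescence; single-point 40 uM screen[…].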
Large screens that a line does not name were inactive. The full list was thinned out, with hits kept by preference.

COc1cc(N2CCC(N)CC2)ccc1Nc1ncc(Cl)c(-c2c[nH]c3ccccc23)n1	Methyltransferases active
COc1cc(CO)cc(OC)c1O[C@@H]1O[C@H](CO)[C@@H](O)[C@H](O)[C@H]1O	none
CC1(C(=O)NC2CCCCCC2)Cn2nc(-c3cccs3)cc2C(=O)N1Cc1ccc(F)cc1 (configuration not stated)	none
COC(=O)c1ncn2c1C(=O)N(Cc1ccc(OC)c(OC)c1)C(C)(C(=O)NC1CCCCCC1)C2 (configuration not stated)	none
COCCN1C(=O)c2cc3sccc3n2CC1(C)C(=O)NC1CCCCC1 (configuration not stated)	none
Cc1ccc(NC(=O)Cn2nc3n(CCC(C)C)c(=O)c4ccccc4n3c2=O)cc1C	none
C=CCn1c(=O)c2ccc(C(=O)NC(C)CC)cc2n2c(=O)n(CC(N)=O)nc12 (configuration not stated)	none
COCCCNC(=O)C1(C)Cn2nc(-c3ccccc3)cc2C(=O)N1c1ccc(C)c(C)c1 (configuration not stated)	none
O=C(/C=C/c1ccc(O)cc1)OC[C@H]1O[C@@H](O/C(=C\c2ccccc2)C(=O)O)[C@H](O)[C@@H](O)[C@@H]1O	none
Cc1ccc(NC(=O)Cn2nc3n(C(C)C)c(=O)c4ccc(C(=O)NCC(C)C)cc4n3c2=O)cc1F	none
COc1ccc2cc3n(c2c1)CC(C)(C(=O)NC1CCCCCC1)N(Cc1ccco1)C3=O (configuration not stated)	none
O=C1CN(Cc2c(F)cccc2Cl)S(=O)(=O)c2ccccc2N1Cc1ccc(F)cc1	none
CCOC(=O)c1cc2n(n1)CC(C)(C(=O)NCCOC)N(c1ccc(C)c(C)c1)C2=O (configuration not stated)	none
CCCn1c(=O)c2ccccc2n2c(=O)n(CC(=O)c3ccc(F)cc3)nc12	none
Cc1nc(CN(C)c2ncnc3ccc(-c4ccc5c(c4)OCO5)cc23)cs1	Methyltransferases active
COc1ccc(CN2CCCC3(CC(c4cccc(C(F)(F)F)c4)=NO3)C2)cc1 (configuration not stated)	none
CC1(C(=O)NCc2ccccc2)Cn2nc(-c3ccccc3)cc2C(=O)N1CCc1ccccc1 (configuration not stated)	none
COc1cc(C[C@@]2(O)CO[C@@H](c3ccc(O[C@@H]4O[C@H](CO)[C@@H](O)[C@H](O)[C@H]4O)c(OC)c3)[C@H]2CO)ccc1O	none
O=c1c2ccccc2n2c(SCc3ccc(F)cc3)nnc2n1CCc1ccccc1	none
CCC(CC)C(c1ccc(Nc2nc3ccccc3s2)cc1)n1cncn1 (configuration not stated)	Methyltransferases active
COc1cc2ncnc(Nc3ccc(O)cc3)c2cc1OC	none
CCOc1ccc(OCC)c(NS(=O)(=O)c2ccc3[nH]c4c(c3c2)CCCC4)c1	none
Cc1ccccc1NC(=O)Cn1nc2n(C(C)C)c(=O)c3ccc(C(=O)NC4CCCC4)cc3n2c1=O	none
Cc1cc2c(cc3n2CC(C)(C(=O)NC2CCCCC2)N(CCc2ccccc2)C3=O)o1 (configuration not stated)	none
Cc1cc(C(=O)N2CCc3ncnc(N4CCOCC4)c3CC2)n(C)n1	none
Cc1ccccc1CN1C(=O)c2ccc(-c3ccco3)n2CC1(C)C(=O)NC1CCCCCCC1 (configuration not stated)	none
Cc1ccc(N2C(=O)CSc3c(c4ccccc4n3C)C2C(=O)NCc2ccc(F)cc2)cc1C (configuration not stated)	none
C=C1C(=O)OC2/C=C(\CO)CC/C=C(\C=O)C(OC)C(OC(=O)C(C)CC)C12 (configuration not stated)	Methyltransferases active
CCCN1C(=O)c2c(C(=O)NCCc3ccccc3)ncn2CC1(C)C(=O)NCc1ccc(OC)cc1 (configuration not stated)	none
Cn1c(=O)c2ccc(C(=O)NC3CCCC3)cc2n2c(SCC(=O)NC3CCCC3)nnc12	none
CN(C)CCNC(=O)c1cccn2c(=O)c3cc4ccccc4cc3nc12	Methyltransferases active
Cc1cccc(-c2nnn3c2nc(NCC2CCCO2)c2ccccc23)c1 (configuration not stated)	none
CC(C)OCCCn1c(=O)c2ccccc2n2c(CCC(=O)N3CCN(Cc4ccccc4)CC3)nnc12	none
CC(=O)N1c2ccc(S(=O)(=O)N(C)CC(=O)N3CCN(c4cc(C)ccc4C)CC3)cc2CC1C (configuration not stated)	none
COc1cc(C(=O)OCC2=CCC3C(C(=O)O)=COC(O[C@@H]4O[C@H](CO)[C@@H](O)[C@H](O)[C@H]4O)C23)ccc1O (some centres not stated)	none
COc1cc(/C=C/C(=O)O[C@H]2[C@@H]3C=CO[C@@H](O[C@@H]4O[C@H](CO)[C@@H](O)[C@H](O)[C@H]4O)[C@@H]3[C@@]3(CO)O[C@@H]23)ccc1O	Methyltransferases active
CN(CCc1ccc(Nc2ncc(-c3cccnc3)s2)cc1)Cc1ccccc1	Methyltransferases active
CCCn1c(=O)c2ccccc2n2c(=O)n(Cc3cccc(Cl)c3)nc12	none
COC(=O)C1=CO[C@@H](O[C@@H]2O[C@H](CO)[C@@H](O)[C@H](O)[C@H]2O)[C@H]2[C@@H]1CC(OC)O[C@@H]2C (some centres not stated)	Methyltransferases active
CCOc1ccc(CCN2C(=O)c3ccc(-c4ccco4)n3CC2(C)C(=O)NCc2ccccc2)cc1OCC (configuration not stated)	none
CC1CCN(S(=O)(=O)c2ccc3c(c2)oc(=O)n3CC(=O)NCCc2ccccc2)CC1	none
Cc1cccc(N2CCN(C(=O)CCc3nnc4n(CC(C)C)c(=O)c5ccccc5n34)CC2)c1C	Methyltransferases active
COc1ccccc1Nc1ncc2c(n1)CN(C(=O)c1cc3ccccc3n1C)CCN2	none
C#Cc1cccc(Nc2ncnc3cc(OC)c(OCCCCCCC(=O)NO)cc23)c1	Methyltransferases active
COc1cc(N2CCN(C)CC2)ccc1Nc1nccc(-c2cn(C)c3cnccc23)n1	none
COc1ccc(NC(=O)CSc2nnc3n(CC(C)C)c(=O)c4ccc(Cl)cc4n23)cc1	none
CCC(C)NC(=O)c1ccc2c(=O)n(C)c3nn(CC(=O)N(C)c4ccc(F)cc4)c(=O)n3c2c1 (configuration not stated)	none
CC(=O)Nc1c2n(c3ccccc13)CC(C)(C(=O)NC1CCCC1)N(Cc1ccco1)C2=O (configuration not stated)	none
Oc1cc(O)cc(/C=C/c2ccc(O)c(O)c2)c1	Methyltransferases active
CCOC(=O)c1cc2n(n1)CC(C)(C(=O)NC1CCC(C)CC1)N(c1ccc(NC(C)=O)cc1)C2=O (configuration not stated)	none
CN(C)CCCCCCNC(=O)c1cccc(-c2cc(O)c3ncccc3c2)c1	Methyltransferases active
CCOC(=O)c1cc2n(n1)CC(C)(C(=O)NCc1ccccc1)N(c1ccc(C)c(C)c1)C2=O (configuration not stated)	none
CC1CCC(NC(=O)C2(C)Cn3c(ccc3-c3ccco3)C(=O)N2Cc2ccc(Cl)cc2)CC1 (configuration not stated)	none
CC1CCN(S(=O)(=O)c2ccc3c(ccn3CCC(=O)NCCC3=CCCCC3)c2)CC1	none
O=C(NCCc1cccs1)c1cc2n(n1)CCCN(Cc1ccc(F)cc1)C2=O	none
C=C1C(=O)OC2C1C(O)CC1(C)C(O)CCC(C=O)C21 (configuration not stated)	none
C=C[C@H]1[C@H](O[C@@H]2O[C@H](CO)[C@@H](O)[C@H](OC(=O)/C=C/c3ccc(O)c(OC)c3)[C@H]2O)OC=C2C(=O)OCC[C@]21O	Methyltransferases active
Cc1cccc(CNC(=O)C2(C)Cn3cnc(C(=O)N(C)Cc4ccccc4)c3C(=O)N2C2CC2)c1 (configuration not stated)	none
CCCCCCCC/C=C\CCCCCCCC(=O)NCCc1ccc(O)c(O)c1	none
